In all, about 310,000 compounds went through this assay and about 14,000 (4.5%) showed an effect of 50% or more. Effects have a minus sign here. The sample as a whole holds a higher share of strong results than the screen did.
biological target: human ether-à-go-go-related gene (hERG) potassium channel (human, UniProt Q12809); experiment: primary screen, population patch clamp on CHO cells stably expressing hERG; higher = less effect of the substance
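Also: peak tail current of the secondary pulse compared with the same well before compound.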

Chain of human ether-à-go-go-related gene (hERG) potassium channel (Q12809 whole entry, looked up): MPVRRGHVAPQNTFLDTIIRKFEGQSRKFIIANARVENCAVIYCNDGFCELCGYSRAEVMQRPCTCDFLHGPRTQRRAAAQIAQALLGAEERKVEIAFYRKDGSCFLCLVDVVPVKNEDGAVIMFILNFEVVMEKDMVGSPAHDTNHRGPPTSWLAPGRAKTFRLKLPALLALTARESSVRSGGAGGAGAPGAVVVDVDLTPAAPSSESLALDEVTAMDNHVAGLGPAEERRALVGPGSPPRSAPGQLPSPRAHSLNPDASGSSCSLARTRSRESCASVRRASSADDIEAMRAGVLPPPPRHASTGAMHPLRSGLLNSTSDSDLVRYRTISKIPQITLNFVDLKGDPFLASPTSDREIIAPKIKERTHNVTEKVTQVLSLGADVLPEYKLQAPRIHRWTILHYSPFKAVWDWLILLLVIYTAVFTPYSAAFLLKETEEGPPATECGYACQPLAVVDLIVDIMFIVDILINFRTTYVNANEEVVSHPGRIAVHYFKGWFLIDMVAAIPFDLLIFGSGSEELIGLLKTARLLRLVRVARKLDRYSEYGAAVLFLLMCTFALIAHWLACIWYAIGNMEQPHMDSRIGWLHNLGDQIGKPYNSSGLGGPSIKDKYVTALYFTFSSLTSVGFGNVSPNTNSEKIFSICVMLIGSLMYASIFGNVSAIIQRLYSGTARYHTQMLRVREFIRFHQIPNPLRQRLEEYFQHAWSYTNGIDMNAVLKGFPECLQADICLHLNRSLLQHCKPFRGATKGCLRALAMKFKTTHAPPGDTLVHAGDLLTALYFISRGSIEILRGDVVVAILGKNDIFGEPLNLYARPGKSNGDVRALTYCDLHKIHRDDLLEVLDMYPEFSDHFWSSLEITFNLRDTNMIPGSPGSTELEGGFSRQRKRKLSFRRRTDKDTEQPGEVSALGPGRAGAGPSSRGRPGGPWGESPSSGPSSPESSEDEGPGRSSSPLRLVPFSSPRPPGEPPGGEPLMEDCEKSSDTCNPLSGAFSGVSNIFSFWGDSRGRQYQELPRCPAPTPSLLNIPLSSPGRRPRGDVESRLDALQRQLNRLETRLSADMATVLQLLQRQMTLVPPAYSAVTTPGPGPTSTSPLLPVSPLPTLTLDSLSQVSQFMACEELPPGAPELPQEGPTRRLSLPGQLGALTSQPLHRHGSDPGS

Compound	hERG current change (%, negative = inhibition) at 10uM
CCOc1ccc(NC(=O)CN(C)C(=O)c2cccnc2Sc2ccc(Cl)cc2)cc1OCC	-52.4%
CS(=O)(=O)Nc1ccc(C2=NN(C(=O)c3cccc(F)c3)C(c3cccs3)C2)cc1 (centres unmarked)	-53.8%
Cc1ccc(-c2nn3c(C)nnc3c3ccccc23)cc1S(=O)(=O)NCCO	11%
CC(=O)c1ccc(Oc2cc(C)nc(-n3nc(C)cc3C)n2)cc1	-59.9%
Cc1ccc(NC(=O)c2ccc(CSc3nnnn3C)cc2)cc1	-15.3%
CCOC(=O)C1CCN(CCCSc2ccccc2)CC1.Cl	-62.4%
COC(=O)c1ccc(COC(=O)C2CCN(S(=O)(=O)c3c(Cl)cccc3Cl)CC2)o1	-7.62%
CCN(CC(=O)NCc1ccco1)S(=O)(=O)c1ccc(F)cc1	5.61%
COC(=O)/C(=C\C=C\c1ccccc1)NC(=O)c1ccccc1	8.85%
O=C(NCCc1c[nH]c2ccccc12)C1CCN(Cc2ccc(Br)cc2)CC1	-54%
Fc1ccc(C2c3cccn3CCN2C(=S)Nc2cccc(Br)c2)cc1 (centres unmarked)	19.4%
COc1ccc(C(CNC(=O)C(CCSC)NC(=O)c2ccccc2Cl)N2CCCC2)cc1 (centres unmarked)	-34.9%
CCOC(=O)C1=C(CN2CCc3ccccc32)NC(=O)NC1c1cccc([N+](=O)[O-])c1 (centres unmarked)	-7.46%
C=CC(=O)N1c2ccccc2Sc2ccc(NC(=O)OCC)cc21	0.408%
O=C(N/C(=C/c1cccc([N+](=O)[O-])c1)C(=O)N1CCCCCC1)c1ccco1	-28.2%
COc1ccccc1Cn1c(=S)[nH]c2ccccc2c1=O	32.7%
CCOC(=O)N1CCC(N2C(=O)c3ccccc3C2Nc2cc(C)cc(C)c2)CC1 (centres unmarked)	-21.8%
CN(C)CCCN(C(=O)c1ccc(S(=O)(=O)N(C)C2CCCCC2)cc1)c1nc2ccc(F)cc2s1.Cl	-71.9%
CCOc1ccc(-n2ccnc2SCC(=O)Nc2nnc(CC)s2)cc1	-11.9%
CC1CCC(C(C)C)C(OC(=O)C2=C3c4ccccc4S(=O)(=O)N3CC2)C1 (centres unmarked)	12.3%
Cc1ccc(S(=O)(=O)n2c(CN3CCCC(C)C3)nc3ccccc32)cc1 (centres unmarked)	-14.6%
Cc1ccc(S(=O)(=O)c2ncccc2[N+](=O)[O-])cc1	-64%

Compound	hERG current change (%, negative = inhibition) at 10uM
CN(C)c1cc(N)c2c(n1)CCC2.O=C(O)c1cncc(O)c1	-10.8%
O=[N+]([O-])c1ccc(NC2CCN(Cc3ccccc3)CC2)c([N+](=O)[O-])c1	-85.4%
COc1ccc(CCN=C(N)NS(=O)(=O)c2ccc(C)cc2)cc1OC	6.05%
CCCCn1c(SCc2nc(N)nc(Nc3ccccc3C)n2)nc2ccccc2c1=O	-1.63%
Cc1sc2ncnc(NCC(c3ccccc3)N(C)C)c2c1C (centres unmarked)	-40.1%
Cc1nc2ccccc2n1-c1nc(-c2ccco2)cc(C(F)(F)F)n1	5.46%
CCOc1c(Cl)cc(CNCc2ccccn2)cc1OC.Cl	-18.7%
O=S(=O)(c1cccc(Br)c1)N1CCN(C(=S)NCC2CCCO2)CC1 (centres unmarked)	11.6%
CC(=O)N1CCN(c2ccccc2NC(=O)COc2cc(C)cc(C)c2)CC1	-52.4%
O=C(CSc1ncnc2ccccc12)NCC(=O)c1ccccc1	1.57%
C=CCNC(=O)C12CC3(C)CC(C)(CC(C)(C3)C1)C2	-11.8%
CCN1CCN(c2c(Cl)cccc2NC(=O)c2ccco2)CC1	-73.4%
Cc1ccc(N/C(N)=N/c2nc(CSc3nnc(C)s3)cc(=O)[nH]2)c(C)c1	-8.86%
Br.N=c1n(CC(=O)c2ccc([N+](=O)[O-])cc2)c2ccccc2n1Cc1ccc(Cl)cc1	-14.3%
COc1ccc(-c2cc(C(=O)N3CCCC3)c3ccccc3n2)cc1	-2.31%
CN(Cc1nc(Cc2cccc(C(F)(F)F)c2)no1)C1CC(C)(C)NC(C)(C)C1	-12.3%
CCC(NC(=O)c1ccccc1NC(=O)c1ccccc1)C(=O)OC (centres unmarked)	11.3%
Cc1nc2c(cnn2-c2ccccc2)c(=O)n1/N=C/c1ccccc1	11.9%
O=C(NCc1ccco1)c1cccc(Nc2nc3ccc(Br)cc3[nH]2)c1	-11.2%
Cc1ccc(CNC(=O)Nc2ccccc2)n1C	12.3%
COc1ccc(CCNC(=O)C2CC3Cn4c(nc5cc(Cl)c(Cl)cc54)C3N2C)cc1 (centres unmarked)	-23.5%
Cc1ccc(OCc2cc(C(=O)N3CCC(C(O)C(C)C)CC3)no2)cc1C (centres unmarked)	-23.1%

Compound	hERG current change (%, negative = inhibition) at 10uM
COc1cc2nc(SCC(=O)NCCc3ccccc3)n(Cc3ccco3)c(=O)c2cc1OC	-43.3%
CSc1cccc(NC(=S)N(CCC(C)C)C2CCN(C(C)C)CC2)c1	-52.5%
Cc1cc(C)nc(SCc2cc(=O)c(OC(=O)c3cccc([N+](=O)[O-])c3)co2)n1	-32.5%
COc1cc(C(=O)NC(=S)Nc2ccc3oc(=O)ccc3c2)cc(OC)c1OC	9.8%
O=C(O)CSCC(=O)N1CCN(c2ncnc3scc(-c4ccccc4)c23)CC1	25.4%
Cc1ccc(OCC(=O)N2CCCC(CO)(CCOc3ccccc3)C2)cc1 (centres unmarked)	-30.4%
CC(C)CN1C(=O)c2ccc(C(=O)Nc3ccccn3)cc2C1=O	-14.7%
O=C(COC(=O)/C=C/c1ccc([N+](=O)[O-])cc1)NCc1ccccc1	2.07%
COc1ccc(OC)c(/C=C2\Oc3cc(OCC(=O)N4CC(O)C[C@H]4C(=O)O)ccc3C2=O)c1 (some centres unmarked)	4.97%
Cc1ccc(-c2cc(-c3ccccc3)cc(-c3ccccc3)[n+]2-c2ccccc2)cc1.[O-][Cl+3]([O-])([O-])[O-]	-82.1%
COc1ccc(N(CC(=O)NCc2ccccc2Cl)S(=O)(=O)c2c(C)n[nH]c2C)cc1	2.87%
NC(=O)CC(NC(=O)c1cccc(Br)c1)c1ccc(NC2CCCCCCCCCCC2)c([N+](=O)[O-])c1 (centres unmarked)	5.21%
CCn1cc(C(=O)NCCCOC)c(=O)c2cc(S(=O)(=O)N(C)C)ccc21	14.3%
CC(C)c1nc2sc3c(SCC(N)=O)ncnc3c2c2c1CCC2	11.9%
COc1ccc(-n2nc(C(=O)NCC(=O)NCc3ccccc3OC)c3ccccc3c2=O)c(OC)c1	7.07%
COc1ccc(NC(=O)N2CCN(c3cccc(C(F)(F)F)c3)CC2)cc1OC	-1.73%
OCCOCCn1c(C(CO)Nc2nc(-c3ccccc3Br)cs2)nc2ccccc21 (centres unmarked)	-72%
CC(C)NC(=O)CSc1ncccc1-c1nc2ccccc2[nH]1	-17.1%
CC1CC(C)CN(CC(=O)N2CCCc3c2c(=O)oc2ccc(OCc4ccccc4)cc32)C1 (centres unmarked)	-4.71%
COc1ccc(NS(=O)(=O)c2cccc(C(=O)NNC(=O)CNC(=O)c3ccc(C)cc3)c2)cc1	-2.64%
CC(=O)Nc1nc(-c2ccc(Cl)cc2)nc(C)c1C(C)=O	-19.8%
NC(=O)c1nc(C(=O)N2CCN(c3ccccc3)CC2)c2ccccc2n1	2.14%

Compound	hERG current change (%, negative = inhibition) at 10uM
Cc1ccc(/C=N/N2CCN(c3ccccn3)CC2)cc1	2.68%
CCCCOc1ccc(C)cc1CN(CCO)CCO.Cl	1.6%
COc1cccc(Nc2nc(N)nc(CCl)n2)c1	0.476%
Cc1cc(NC(=O)CSc2nc(-c3ccc(Br)cc3)nc3c2c(=O)n(C)c(=O)n3C)no1	-8.93%
COc1ccc(NC(=S)N(CCCN2CCCC2)Cc2cccs2)cc1	-48%
Nc1nc(SC2c3cccc4cccc(c34)C2NS(=O)(=O)c2ccccc2)n[nH]1 (centres unmarked)	5.88%
Clc1ccc2oc(-c3ccccn3)nc2c1	-0.352%
COc1ccc(OC)c(CNC(=O)Cc2c(C(=O)O)[nH]c3ccccc23)c1	15.3%
O=C(O)[C@H](Cc1ccccc1)NC(=O)N1CCOCC1	-7.49%
CNc1nc(N)c([N+](=O)[O-])c(NCc2ccccc2)n1	-1.09%
O=C(Cn1c(NCCO)nc2ccccc21)NCCc1ccc(F)cc1	10.6%
COc1ccc(OC)c(S(=O)(=O)NCCc2csc(-c3cccnc3)n2)c1	4.92%
COC(=O)CSC1=C(C#N)C(c2cccc(F)c2)CC(=O)N1 (centres unmarked)	9.97%
CCOC(=O)C1CCN(c2c(NCCCN3CCN(Cc4ccccc4)CC3)c(=O)c2=O)CC1	3.6%
Cc1ccc(C)c(OCc2cc(C(=O)N3CCN(c4ccccc4)CC3)no2)c1	-31.4%
Cc1ccc(Nc2cc(C)nc3c(C)cccc23)cc1	-53.3%
Cc1ccccc1C(=O)NCCNC(=O)c1ccccn1	6.75%
CC1CC(C)CN(Cc2nc(N)nc(Nc3ccc4ccccc4c3)n2)C1 (centres unmarked)	-79%
COCCN(C(=S)Nc1cc(C)cc(C)c1)C(C)c1cccnc1 (centres unmarked)	-58.4%
COCCSc1ccccc1C(=O)N1CCN(c2ccccc2OC)CC1	8.73%

Reference: article PMC4336329 (PLoS ONE, 2015)
